Results on 44 compounds are retold here after PubChem BioAssay AID926 (National Center for Advancing Translational Sciences (NCATS), 2007).

Assay [1] in a line: qHTS Assay for Agonists of the Thyroid Stimulating Hormone Receptor. The settings on record: HEK293-CNG-TSHR cells, membrane potential dye, cAMP; measured here: parental cells max response. In short, it runs like this:
(§1)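 HEK 293 cells stably expressing TSHR and a cAMP-gated CNG channel; parental CNG-only cells as counterscreen. Cells preloaded 60 min with membrane potential dye plus 100 uM RO 20-1724, then compound 30 min; fluorescence read at 590 nm.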
(In general: In qHTS, concentration-response curves come from the screen itself.)

The target of assay [2] is Thyrotropin receptor (Homo sapiens) (UniProt P16473). The description is as above. The settings on record: HEK293-CNG-TSHR cells (CNG channel as cAMP sensor), membrane potential dye, cAMP; series mostly up to 57.1 µM. The method, boiled down:
as §1

Structures are written as SMILES. In all, about 73,000 compounds went through this assay and about 350 (0.48%) were called active. Not shown: some 17% with an inconclusive outcome. The call rests on the fitted dose curve; in most records, active means well fitted activation curve with a large enough effect in the main read-out, with a control signal flat (not every such curve was filed as active); inconclusive means small, poorly fitted or top-dose-only effect, or a change in a side signal; inactive means no such curve, though single readings can be large or run the other way; reference of the percent scale not stated here. The list comes from a sample in which actives are over-represented; it also holds similar structures and randomly drawn compounds.
Potency means the concentration at half of the fitted maximal effect.

Chain of Thyrotropin receptor (Homo sapiens) (P16473 whole entry, looked up): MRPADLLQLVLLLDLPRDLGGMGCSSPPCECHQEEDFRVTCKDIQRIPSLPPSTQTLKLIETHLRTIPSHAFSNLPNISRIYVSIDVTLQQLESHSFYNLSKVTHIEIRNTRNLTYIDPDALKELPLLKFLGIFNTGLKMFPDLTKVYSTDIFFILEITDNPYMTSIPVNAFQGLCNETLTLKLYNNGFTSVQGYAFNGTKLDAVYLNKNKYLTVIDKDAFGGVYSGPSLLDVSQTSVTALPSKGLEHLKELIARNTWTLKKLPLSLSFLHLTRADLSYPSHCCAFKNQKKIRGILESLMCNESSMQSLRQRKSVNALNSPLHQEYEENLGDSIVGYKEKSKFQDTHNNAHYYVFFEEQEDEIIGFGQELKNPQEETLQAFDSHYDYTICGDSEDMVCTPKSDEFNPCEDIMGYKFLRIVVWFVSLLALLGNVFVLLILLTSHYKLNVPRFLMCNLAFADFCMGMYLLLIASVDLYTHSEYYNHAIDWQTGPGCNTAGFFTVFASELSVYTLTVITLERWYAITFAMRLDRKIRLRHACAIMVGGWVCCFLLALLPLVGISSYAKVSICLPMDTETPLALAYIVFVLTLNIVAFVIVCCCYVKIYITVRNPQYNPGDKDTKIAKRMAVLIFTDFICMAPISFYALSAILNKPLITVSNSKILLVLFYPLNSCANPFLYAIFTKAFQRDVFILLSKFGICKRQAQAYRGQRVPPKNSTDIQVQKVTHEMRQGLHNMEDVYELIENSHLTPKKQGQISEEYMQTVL

For the compound `Cc1cccc(NC(=O)CSC(N)=O)c1C`, the activation in assay [1] was -24.7%. Moreover, in assay [2], the Potency entry is “inactive”.

Consider `O=c1c(-c2ccc(F)c(F)c2)nc2cncnc2n1-c1ccccc1`, for which, in assay [1], the activation amounted to 19.9%. The Potency entry in assay [2] was “inactive”.

`O=C(O)CCC(=O)NCc1ccc2[nH]c3c(c2c1)CCCC3`: the activation in assay [1] was found to be -0.484%. Further, the Potency entry in assay [2] is “inactive”.

With `O=C(C1CCN(CC2CCCCC2)CC1)N1CCCC1`, the activation in assay [1] is 16.6%. For the same compound, the Potency entry in assay [2] is “inactive”.

Turning to `Cc1nnc(NC(=O)CCC(=O)N2CCC(C)CC2)s1`, the activation in assay [1] stood at 5.36%. Further, the Potency entry in assay [2] was “inactive”.

As for `CCOc1ccccc1Oc1cn[nH]c1-c1ccc(OC)cc1O`, the activation in assay [1] was 7.48%. The Potency result in assay [2] is “inactive”.

On to `Cc1noc(C)c1-c1nc(Nc2ccccc2)c2ccccc2n1`, for which the activation in assay [1] amounted to -3.31%. For the same compound, the Potency entry in assay [2] is “inactive”.

As to `CCOC(=O)[C@]1(C(/C=C/c2ccco2)NC(=O)OC)CCCC1=O` (stereo partly drawn), the activation in assay [1] is 0.322%; in assay [2], 14% [at 11.4 µM] (inactive).

Take `CCOC(=O)c1c(NC(=O)CCC(=O)NCc2ccco2)sc2c1CCCC2`: in assay [1], the activation was found to be 12.9%. Besides, in assay [2], the Potency result was “inactive”.

As for `O=C(Cn1nnc2ccccc2c1=O)Nc1cc(C(F)(F)F)ccc1N1CCOCC1`, in assay [1], the activation came out at 17.2%. Also, in assay [2], the Potency result is “inactive”.

`O=C(Cn1nnc(-c2ccccc2)n1)NCc1ccc2c(c1)OCO2`: the activation in assay [1] stood at 12.1%. Besides, in assay [2], the Potency entry was “inactive”.

`CCC(C)n1[nH]c(=O)c2c(C)cc(C)nc21` (stereo not drawn): in assay [1], the activation turned out to be 14.5%. Further, the Potency result in assay [2] is “inactive”.

`CC(C)(C)c1ccc(OC2C=CC(C#Cc3ccccc3)OC2CO)cc1` (stereo not drawn): the results for the activation in assay [1] and in assay [2] were 12.6% and 1.96% [at 11.4 µM] (inactive), respectively.

For the compound `C1CCC2OC2C1` (stereo not drawn), in assay [1], the activation was 21.9%. For the same compound, in assay [2], the Potency result was “inactive”.

For `CCCC[C@@H]1C[C@H]1C(NC(=O)c1ccc(-c2ccccc2)cc1)c1ccc(-c2ccccc2)cc1` (stereo partly drawn), the activation in assay [1] is 1.42%. Moreover, in assay [2], the Potency entry was “inactive”.

As for `O=C1OC(NC(=O)c2ccccc2)C(N2CCOCC2)=C1Cl` (stereo not drawn), the activation in assay [1] is 4.11%. Further, in assay [2], the Potency result was “inactive”.

Regarding `COC(=O)C(C)Sc1ccc2nnc(-c3cccc(F)c3)n2n1` (stereo not drawn), the activation in assay [1] was found to be 2.29%. Moreover, the Potency result in assay [2] was “inactive”.

With `CCCCCCN(C(=O)CCCCCN1C(=O)NC(c2ccc(C(F)(F)F)cc2)C(C(=O)OCc2ccccc2)=C1C)C(C(=O)NCCCC)c1ccc(OCC(=O)OC)c(C(=O)OC)c1` (stereo not drawn), the activation in assay [1] came to 18.9%. The Potency result in assay [2] was “inactive”.

For the compound `CCC(Sc1nncn1C)C(=O)Nc1nnc(-c2ccc(Cl)cc2)s1` (stereo not drawn), the activation in assay [1] was -6.53%. For the same compound, the Potency entry in assay [2] is “inactive”.

Turning to `Cc1cccc(Br)c1`, the activation in assay [1] was 15%. Besides, in assay [2], the Potency entry is “inactive”.

In the case of `c1nc(COc2nsnc2N2CCOCC2)cs1`, the activation in assay [1] is -7.01%. In assay [2], the Potency result was “inactive”.

On to `c1ccc(Nc2n[nH]nc2-c2ccccc2)cc1`, for which the activation in assay [1] was -0.853%. For the same compound, the Potency entry in assay [2] was “inactive”.

Turning to `COc1ccc(OC)c(Nc2nc(-c3ccc(O)c(O)c3)cs2)c1`, in assay [1], the activation was -4.42%. Besides, the Potency result in assay [2] is “inactive”.

Take `O=C1[C@H]2[C@H]3[C@H](O)[C@H](O)C/C(=N/OCc4ccccc4)[C@H]3CC[C@@H]2C(=O)N1Cc1ccccc1`: the values for the activation in assay [1] and in assay [2] were -2.25% and -22.5% [at 11.4 µM] (inactive), respectively.

Turning to `COCCCNC(=O)COc1cc(C)c(Cl)c(C)c1`, the activation in assay [1] turned out to be 3.68%. The Potency entry in assay [2] is “inactive”.

For `COC(=O)CSC1=C(C#N)C(c2ccccc2OC)C(C(=O)OC)C(=O)N1` (stereo not drawn), the results for the activation in assay [1] and in assay [2] were -3.31% and -3.47% [at 11.4 µM] (inactive), respectively.

With `C=C(C)COc1ccc(-c2n[nH]c(C)c2-c2ccccc2OC)c(O)c1`, the activation in assay [1] is 8.35%. Also, the Potency in assay [2] was 31.6 µM (active).

Regarding `COC(=O)C1(C)C=CC2(CCCCC2)N1C(C)=O` (stereo not drawn), the activation in assay [1] came out at 19.4%. The Potency result in assay [2] is “inactive”.

Turning to `CN(C)CCCCNC(=O)c1ccc(Cc2nc3ccccc3[nH]2)cc1`, in assay [1], the activation was 3.13%. In addition, the Potency entry in assay [2] was “inactive”.

Turning to `c1ccc(COc2nsnc2N2CCOCC2)cc1`, in assay [1], the activation came out at 27.1%. In assay [2], the Potency was 31.6 µM (active).

On to `COC(=O)[C@@]1(Cc2ccc(F)cc2)[C@H]2c3cc(C(=O)N4CCCC4)n(C[C@H](O)CO)c3C[C@H]2CN1C(=O)c1ccccc1`, for which the activation in assay [1] came to 12.9%. For the same compound, the Potency result in assay [2] was “inactive”.

For `O=C(COC(=O)CCC(=O)c1cccs1)NCc1ccco1`, the activation in assay [1] stood at 10.5%. Also, the Potency entry in assay [2] was “inactive”.

On to `O=C1OCCC=C1[C@@H](O)CCc1ccccc1`, for which the values for the activation in assay [1] and in assay [2] were -4.2% and 5.01% [at 11.4 µM] (inactive), respectively.

For `c1ccc2nc(C3=NCCN3)cnc2c1`, the activation in assay [1] stood at -2.21%. In assay [2], the Potency entry was “inactive”.

For the compound `CCCCNc1nc2c(c(=O)[nH]c(=O)n2C)n1CCOc1ccccc1`, the activation in assay [1] came out at 0.873%. In addition, the Potency result in assay [2] is “inactive”.

As for `CCOc1cc(/C=N/O)cc(Br)c1OC`, the activation in assay [1] was 15%; in assay [2], 4.51% [at 11.4 µM] (inactive).

As for `Cn1c(=O)n(C)c2cc(CNc3ccc(N4CCOCC4)c(C(=O)O)c3)ccc21`, in assay [1], the activation came out at 3.63%. Besides, the Potency entry in assay [2] is “inactive”.

As to `O=C(O)CCC(=O)N(Cc1cccs1)Cc1cccs1`, in assay [1], the activation was 4.58%. In addition, the Potency result in assay [2] is “inactive”.

Turning to `CC1CCN(C(=O)CSc2ccc3nnc(-c4cccc(F)c4)n3n2)CC1`, the activation in assay [1] was 0.67%. In addition, in assay [2], the Potency entry is “inactive”.

As for `COc1ccc(C[C@H](N)C(=O)N[C@@H]2[C@H](O)[C@H](n3cnc4c(N(C)C)ncnc43)O[C@@H]2CO)cc1`, in assay [1], the activation was found to be -1.32%. The Potency result in assay [2] is “inactive”.

On to `CC1(C)OC(C(O)(c2ccccc2)c2ccccc2)C(C(O)(c2ccccc2)c2ccccc2)O1` (stereo not drawn), for which the activation is 25.8% in assay [1] and 15.4% [at 11.4 µM] (inactive) in assay [2].

For `CCc1ccccc1N(CC(=O)NCCSCc1ccco1)S(C)(=O)=O`, the activation in assay [1] is 6.61%; in assay [2], 16.8% [at 11.4 µM] (inactive).

Regarding `C#CCCCCCCCCCCCCCCCC(=O)O`, the activation in assay [1] came out at 7.8%. The Potency result in assay [2] was “inactive”.

As for `CCOC(=O)c1cnc(-n2nc(C)cc2C)nc1-n1nc(C)cc1C`, in assay [1], the activation is 1.88%. In addition, in assay [2], the Potency is 3.16 µM (active).
